# Compounds with a hit are over-represented: about 19% of the library has one in this group of screens.
# HT1080-NT tox – qHTS for induction of synthetic lethality in tumor cells producing 2HG: qHTS for the HT-1080-NT fibrosarcoma cell line. HT-1080-NT fibrosarcoma viability, CellTiter-Glo ATP luminescence, 48 h. Potency, µM (top dose mostly 46.1 µM), without a hit: at the highest dose activity, negative = less viability, hits mostly cytotoxic. hit rate 1.6% among 360,000. AID 686970, 2013;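 note: NT is the 2HG producing partner of a matched IDH1 knockdown line; potency is the fitted concentration of half-maximal effect; 0% = DMSO-treated cells and -100% = media-only wells without cells; nearly all actives have a fitted effect of over 55% in size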
#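 HT-1080-NT fibrosarcoma cells (2HG-overproducing), 750 cells/well in RPMI with 5% FBS, dosed after 2 h and incubated 48 h at 37C. CellTiter-Glo luminescence normalized to DMSO and no-cell wells; concentration-response curves fitted and classed.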
# IL-1B inflam inh – qHTS for Inhibitors of Inflammasome Signaling: IL-1-beta AlphaLISA Primary Screen; hit rate 4.7% among 360,000; AID 743279, 2014; activity change, % at 57.5 µM; THP-1 LPS/ATP IL-1B secretion, AlphaLISA, 16 h; stronger effect = lower value; in the data active = activity change below about -50%; inconclusive = mostly about -30% to -49%
#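 Secreted IL-1B measured by AlphaLISA bead assay after 16 h compound exposure of THP-1 cells; compounds (final up to 57.5 uM) added 1 h before LPS (250 ng/mL) and ATP (1.25 mM) stimulation; lower signal means less secretion.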
# DT40 TDP1 CPT – qHTS for Inhibitors of human tyrosyl-DNA phosphodiesterase 1 (TDP1): qHTS in cells in presence of CPT | chicken DT40 Tdp1-/-;hTDP1 cells + 20 nM CPT, ATP luminescence, 48 h | Potency, µM (highest dose often 46.2 µM), for the others: top-dose activity change, negative = growth inhibition, usual class: inhibitors | hit rate 12% among 420,000 | AID 686979, 2013; note: potency is the fitted concentration of half-maximal effect; nearly all actives have a fitted effect of over 55% in size
#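 Chicken DT40 Tdp1-/- cells complemented with human TDP1, 400 cells/well, exposed to compounds plus 20 nM camptothecin for at least 48 h at 37 C; viability read as ATP content by CellTiter-Glo luminescence.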
# HT1080 IDH1KD tx – qHTS for induction of synthetic lethality in tumor cells producing 2HG: qHTS for the HT-1080-IDH1KD cell line. Potency, µM (top dose mostly 46.1 µM), without a hit: at the highest dose activity, negative = toxicity, actives largely listed as cytotoxic. AID 686971, 2013. hit rate 2% among 360,000. HT-1080 IDH1 knockdown viability, ATP luminescence, 48 h;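 note: potency is the fitted concentration of half-maximal effect; 0% = DMSO wells and -100% = cell-free medium wells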
#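 In this qHTS, HT-1080 cells depleted of IDH1 are exposed for 48 h at 37 °C to compound titrations. Toxicity is scored from CellTiter-Glo luminescence, with DMSO as full viability and medium alone as none.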
# TDP1 cell noCPT – qHTS for Inhibitors of human tyrosyl-DNA phosphodiesterase 1 (TDP1): qHTS in cells in absence of CPT | Potency, µM (doses to about 46.2 µM), for the others: at the top dose activity change, negative = growth inhibition, most hits filed as inhibitors | DT40 Tdp1-/- hTDP1 cells, no CPT, ATP luminescence, 48 h | hit rate 15% among 420,000; note: potency is the fitted concentration of half-maximal effect; nearly all actives have a fitted effect of over 55% in size
#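 No-CPT arm: Tdp1-/-;hTDP1 DT40 cells (400/well) plus compounds, incubated ≥48 hr at 37 °C. Readout CellTiter-Glo luminescence.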
# Starred values were filed as active, the others as inactive; ? = inconclusive; . = not tested or not shown; ! = not confirmed by another sample; [ ] = dose if it differs, or a comment. Unless noted, calls come from the whole dose curve; as a rule, active = well fitted curve in the direction sought with a large enough effect; inconclusive = small, poorly fitted or top-dose-only effect, or another doubt; inactive = no such curve, though single readings can be large; an effect the other way counts as inactive or inconclusive. Unless noted, % is set by controls: 0 for no effect and ±100 for the full control effect.
SMILES,HT1080-NT tox,IL-1B inflam inh,DT40 TDP1 CPT,HT1080 IDH1KD tx,TDP1 cell noCPT
Cc1ccc(/C=C/c2onc(C)c2S(=O)(=O)N2CCC(C(=O)N3CCC(N(C)C(C)C)CC3)CC2)cc1,.,.,5.17µM*,.,6.51µM*
CCc1c(C)nc2[nH]nc(-c3ccccc3C)n2c1=O,-5.3%,-15.3,?,-9.8%,14.6µM*
COc1ccccc1NC(=S)NCCC(c1ccccc1)c1ccccc1,-14.7%,25.2,?,-7.2%,?
O=C(Nc1ccc(F)cc1)C(CCc1ccccc1)N1CCN(Cc2c(F)cccc2Cl)CC1 (stereo not drawn),-2.0%,18.1,?,-19.4%,?
O=C(Cn1c(=O)oc2cc(S(=O)(=O)NCc3ccccc3)ccc21)NCc1ccc(Cl)cc1,.,.,13µM*,.,?
Cc1c(Cl)cccc1NC(=O)NN1CCN(C)CC1,-0.6%,-0.4,?,-6.6%,2.2%
Nc1ccccc1SCC(=O)Nc1ccc2c(c1)OCCO2,-26.9%,1.1,-13.0%,?,-8.2%
O=C(COc1ccc(F)cc1Cl)Nc1ccc(S(=O)(=O)Nc2nccs2)cc1,6.1%,-10.3,10.7%,5.7%,13.2%
Cn1c(SCC(=O)NCc2ccco2)nnc1-c1c[nH]c2ccccc12,0.2%,10.4,20.6µM*,1.1%,-22.6%
COc1ccc(Br)cc1CNC(=O)CCCn1c(=O)c2cccn2c2cccnc21,.,.,?,.,18.4µM*
CCCc1cc(=O)[nH]c(SCC(=O)NC(=O)OCC)n1,1.4%,9.2,-2.2%,3.5%,0.4%
CCOc1nnnc2c1sc1nc(N3CCOCC3)c3c(c12)CCCC3,18.5%,-15.2,?,17.1%,?
Cc1sc(NC(=O)c2ccccc2)c(C(=O)NCCN(C)C)c1C,-10.4%,.,-27.5%,-15.5%,?
CCOC(=O)N1CCc2c(sc3c2c(=O)n(Cc2ccccc2)c(=O)n3CC(=O)Nc2ccc(C)cc2C)C1,.,.,-6.7%,.,-4.5%
COc1ccccc1C1C2C(=O)N(c3ccccc3)C(=O)C2ON1c1ccccc1 (stereo not drawn),-1.9%,-6.4,-5.5%,-6.6%,-3.6%
N#Cc1c2n(c(=S)n(-c3ccc(F)cc3)c1=O)CCCCC2,-4.2%,-19.9,-13.1%,-0.8%,-16.8%
CCOC(=O)c1cc(=O)n2nc(-c3ccccc3F)nc2s1,17.7%,-24.0,?,1.2%,23.1µM*
CC(N)=Nc1ccc([N+](=O)[O-])cc1,19.3%,5.8,-10.3%,13.1%,-2.8%
OC[C@@H]1CN(CCN2CCOCC2)C[C@H](n2cnc3c(N4CCCC4)ncnc32)O1,?,20.1,6.3%,?,-6.4%
Cc1ccc(S(=O)(=O)N2C[C@H]3[C@H]4C(=O)N(C)C(=O)[C@H]4CC(=O)[C@H]3[C@@H]2c2ccccc2Cl)cc1,12.8%,6.7,-0.9%,4.7%,-20.2%
CCc1ccc(S(=O)(=O)c2nnn3c2nc(Nc2ccc(NC(C)=O)cc2)c2sccc23)cc1,.,.,23.1µM*,.,?
O=C(NCc1ccc2c(c1)OCO2)c1ccc2c(c1)OCO2,0.1%,-15.3,-1.9%,-4.6%,-4.4%
Cc1cc2c(c(C)nn2-c2ccccc2)c(=O)o1,5.0%,10.3,-3.4%,-0.4%,-14.7%
CN(C)c1ccc(-c2ccc3ncnc(NC4CC4)c3c2)cc1,.,.,8.2µM*,.,13µM*
CCc1cccc(NC(=O)C2CCCN(c3ncnc4c3nc3n4CCCCC3)C2)c1 (stereo not drawn),-5.0%,-54.4*,?,?,?
SMILES,HT1080-NT tox,IL-1B inflam inh,DT40 TDP1 CPT,HT1080 IDH1KD tx,TDP1 cell noCPT
CC1=NC(C)(C)CC2CCC(O)C12 (stereo not drawn),-8.9%,10.1,10.5%,0.9%,1.7%
COc1ccc2oc(C(=O)Nc3nc4ccc(S(C)(=O)=O)cc4s3)c(C)c2c1,-3.3%,-52.1*,?,-3.3%,16.4µM*
O=C1c2cccc3c([N+](=O)[O-])ccc(c23)C(=O)N1c1ccc(Cl)cn1,4.47µM*,-91.9*,3.26µM*,1.58µM*,3.66µM*
COC(=O)c1c(NC(=O)CN(C)CC(=O)Nc2ccc(C)cc2)sc2c1CCC(C)C2 (stereo not drawn),6.0%,3.7,?,8.7%,?
Cc1ccccc1CN1CCC(CNc2ncnc3onc(-c4ccc(Cl)cc4)c23)CC1,.,.,?,.,16.4µM*
COc1ccc(-c2ccc3c(c2)S(=O)(=O)c2cccc(C(=O)NCc4ccccc4Cl)c2C3=O)cc1OC,10.5%,10.7,20.6µM*,8.0%,14.6µM*
Cc1ccccc1C(=O)Nc1ccccc1C(=O)OCc1cc(=O)n2ccsc2n1,.,.,-0.6%,.,-11.9%
Fc1cccc(/C=N/Nc2nc3ccccc3[nH]2)c1,?,-91.2*,?,?,?
CC(=O)N1c2c(cc(Br)cc2S(=O)(=O)N2CCN(c3cc(C)ccc3C)CC2)CC1C (stereo not drawn),.,.,16.4µM*,.,14.6µM*
Cc1ccc(Oc2ccccc2/C=N/O)cc1,-2.8%,-16.3,11.6µM*,-2.2%,20.6µM*
CCOC(=O)C(C)(C)Oc1cccc2c1S(=O)(=O)c1ccccc1-2,6.8%,-0.7,-6.2%,1.6%,-14.8%
COc1cccc(C(=O)Nc2ccc(-n3nncc3-c3ccc(Br)cc3)cc2)c1OC,.,.,-12.2%,.,-16.8%
COc1cccc(Cn2c(=O)n(CC3CCC(C(=O)N4CCOCC4)CC3)c(=O)c3sccc32)c1 (stereo not drawn),.,.,?,.,20.6µM*
CC(C)C[C@@H](CO)N(Cc1ccccc1)S(=O)(=O)N(Cc1ccccc1)[C@H](CO)CC(C)C,?,-78.5*,13µM*,?,13µM*
CCOc1ccc(N(C)S(=O)(=O)c2ccc3[nH]cc(C(=O)NCCOC)c(=O)c3c2)cc1,-1.1%,4.3,13µM*,-15.3%,?
COc1ccc(NC(=O)CC2C(=O)N(c3ccc(C)cc3)C(=O)N2C2CCCCC2)cc1 (stereo not drawn),.,.,5.4%,.,-4.7%
COc1cc(C(=O)NC(c2ccc(Cl)cc2)c2cc(Cl)c3cccnc3c2O)cc(OC)c1OC (stereo not drawn),.,.,10.3µM*,.,5.17µM*
COc1ccc(CNC(=O)c2cc3c(=O)n4cccc(C)c4nc3n(CC3CCCO3)c2=N)cc1 (stereo not drawn),-15.0%,20.1,?,-10.0%,?
CN(C)/C=C1\SC(=S)N(N2C(=O)C3C4C=CC(C4)C3C2=O)C1=O (stereo not drawn),0.9%,25.9,11.1%,-6.3%,10.4%
CCOC(=O)C1=C(COC(=O)[C@@H]2CCCN2S(=O)(=O)c2ccc(C)cc2)NC(=O)NC1C (stereo partly drawn),-10.3%,15.6,-9.2%,-1.7%,-1.5%
